# Experimental data from PubChem BioAssay (NCI).
# The panel holds about 83,000 compounds, 20% with a hit somewhere; the sample as a whole holds those more often.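 Growth was measured after 48 h exposure to one concentration of compound in 96-well plates. Values under 10 count as active.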 Unmarked numbers belong to inactive results. The source made the active and inactive calls.
# Columns and labels:
# Assay in all cases: NCI-60 one-dose screen, 48 h (100 = growth as untreated, 0 = no growth, -100 = all killed)
# Details in all cases: 10 µM unless noted
# [1] = system: DU-145 prostate
# [2] = system: K-562 leukemia
# [3] = system: MALME-3M melanoma
# [4] = system: MDA-MB-231 breast
# [5] = system: RXF 393 renal
# [6] = system: SF-268 CNS
# [7] = system: SF-295 CNS
# [8] = system: SF-539 CNS
# [9] = system: UACC-257 melanoma
# [10] = system: M14 melanoma
# [11] = system: HCT-15 colon
# [12] = system: HT29 colon
# [13] = system: SNB-75 CNS
# [14] = system: SNB-19 CNS
# [15] = system: U251 CNS
# [16] = system: PC-3 prostate
# [17] = system: SK-MEL-5 melanoma
# [18] = system: UACC-62 melanoma
# [19] = system: LOX IMVI melanoma
# [20] = system: SK-MEL-28 melanoma
Compound,growth [1],growth [2],growth [3],growth [4],growth [5],growth [6],growth [7],growth [8],growth [9],growth [10],growth [11],growth [12],growth [13],growth [14],growth [15],growth [16],growth [17],growth [18],growth [19],growth [20]
Nc1nc(Nc2ccccc2)c(C=Nc2ccccc2)c(=O)[nH]1,103%,90.4%,103%,104%,91.7%,94%,95.5%,85.5%,93.6%,91.5%,96.9%,101%,80.3%,89.1%,89.1%,87.5%,98.4%,84.3%,87.1%,109%
COC(=O)CNC(=O)[C@@H](OC)[C@@H]1Cc2cc3cc(OC4CC(OC5CC(O)C(O)C(C)O5)C(O)C(C)O4)c(C)c(O)c3c(O)c2C(=O)[C@H]1OC1CC(OC2CC(OC3CC(C)(O)C(O)C(C)O3)C(O)C(C)O2)C(O)C(C)O1 (stereo not given in full),17.2%,10.2%,-35.3% (active),21.5%,-75.4% (active),21.1%,6.85% (active),-28.7% (active),6.03% (active),-32.1% (active),31.5%,3.78% (active),-51.7% (active),9.4% (active),9.93% (active),12.9%,-44.6% (active),-65.2% (active),-15.5% (active),-17.2% (active)
CS(=O)(=O)CCNCc1ccc(-c2ccc3ncnc(Nc4ccc(OCc5cccc(F)c5)c(Cl)c4)c3c2)o1,12%,-22.7% (active),-80.3% (active),-62.8% (active),-73.9% (active),8.76% (active),-7.05% (active),-91% (active),-94.1% (active),-64.5% (active),-3.39% (active),-59.1% (active),-97.2% (active),3.57% (active),-84.8% (active),-20.6% (active),-98.9% (active),-52.4% (active),-72.5% (active),-95.7% (active)
COC(=O)c1ccc2c(C(=Nc3ccc(N(C)C(=O)CN4CCN(C)CC4)cc3)c3ccccc3)c(O)[nH]c2c1,78.3%,3.75% (active),54.2%,54.8%,15.1%,42.8%,84.1%,36.1%,23%,50.9%,65.9%,8.01% (active),18%,67.9%,45.4%,67.9%,68%,90.2%,33.6%,74.5%
CC/C(=C(/c1ccc(Cl)cc1)c1ccc(OCCN2CCCCC2)cc1)c1ccc(Cl)cc1,89.8%,26.2%,82.9%,94.3%,96.6%,88%,60.6%,87.8%,78.3%,76.6%,57.1%,23%,85.7%,85.7%,62.3%,63.7%,86.9%,97%,82.2%,98.5%
C[C@]12O[C@H](C[C@]1(O)CO)n1c3ccccc3c3c4c(c5c6ccccc6n2c5c31)CNC4=O,3.57% (active),4.93% (active),-85.3% (active),-44.2% (active),-90.2% (active),-45.5% (active),-83.8% (active),-96.6% (active),-77.2% (active),-56.4% (active),-12.4% (active),-22.5% (active),-99.4% (active),-20.6% (active),-75.1% (active),-31% (active),-87% (active),-49.9% (active),-70.5% (active),-85.9% (active)
Cn1c(Nc2ccc(C(F)(F)F)cc2)nc2cc(Oc3ccnc(-c4ncc(C(F)(F)F)[nH]4)c3)ccc21,60.4%,61.8%,-11.7% (active),51.7%,7.28% (active),46.1%,54.1%,21.2%,11.9%,15.7%,21.4%,6.83% (active),61.2%,56.6%,46.3%,65.8%,39%,8.71% (active),34.1%,8.35% (active)
CC(C)(C)OC(=O)N1CCC(O)[C@@H](O[Si](c2ccccc2)(c2ccccc2)C(C)(C)C)[C@H]1/C=C/c1ccccc1 (stereo not given in full),57.6%,38.7%,47.3%,49.5%,6.38% (active),52.5%,36.7%,57.1%,40.8%,50%,41.1%,37.9%,46.8%,58.5%,44.4%,14%,30.2%,57.1%,61.4%,65.1%
COCCOc1cnc2ccn([C@H](C)c3nnc4c(F)cc(-c5cnn(C)c5)cn34)c(=O)c2c1,91.2%,96.8%,9.06% (active),63.9%,81.2%,85.9%,67.4%,99.1%,69.1%,91.6%,95.5%,104%,93.2%,73.9%,92.2%,78.7%,47.5%,20.7%,61.5%,44%
O=C(CNc1nnc(-c2ccc(Cl)cc2)o1)Nc1ccc(-c2nc3ccccc3s2)cc1,98.5%,85.6%,88.7%,98.8%,100%,77.3%,102%,97%,103%,102%,89.6%,95.7%,85.8%,90.6%,81.6%,88.6%,92.1%,86.1%,-43.1% (active),117%
O=C1NC(=O)/C(=C/c2ccc3nccc(-c4ccncc4)c3c2)S1,2.86% (active),5.97% (active),-42.7% (active),-13.3% (active),-74.2% (active),-11.5% (active),-48.2% (active),-61.5% (active),-33.5% (active),-45.5% (active),-19.5% (active),-51.4% (active),-45.9% (active),-26.6% (active),-74.6% (active),-24.5% (active),-94.7% (active),-74.2% (active),-40.8% (active),-32.6% (active)
CN1CCN(CC(=O)Nc2ccc(-c3nc4ccccc4s3)cc2)CC1,85.2%,41.8%,98.3%,59.8%,54.3%,83%,91.1%,-31.9% (active),105%,67.6%,52.9%,39.6%,73.1%,89.7%,67.5%,83.6%,73.7%,-35.8% (active),-33.7% (active),33.8%
CCCCOc1nc2cc(Cl)ccc2cc1/C=C/c1cc(/C=C/c2cc3ccc(Cl)cc3nc2OCCCC)n(-c2ccccc2)n1,101%,91.7%,92.8%,82.3%,81.6%,74.9%,52.4%,91.9%,67%,99.3%,112%,88.9%,-17.4% (active),69.9%,43.2%,86.3%,106%,72.7%,86.2%,112%
CNC(=O)CN1CCC(Oc2cc3c(Nc4cccc(Cl)c4F)ncnc3cc2OC)CC1,44.9%,60.9%,91.1%,43.6%,24%,51%,76.1%,72.8%,74.4%,84.1%,66.8%,36.8%,20.9%,70.3%,80.4%,65.7%,77.2%,86.8%,37.7%,91.7%
